Consider 16 compounds from article PMC5540273 (PLoS ONE, 2017).

In assay [1] the test system is T1, RSK1(Kin.Dom.2-C-terminal).
T1 construct: gene RPS6KA1

The test system of assay [2] is T2, RSK4(Kin.Dom.2-C-terminal).
T2 construct: gene RPS6KA6
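Further: kd values determined as follow-up on hits from a single-replicate KINOMEscan panel screen.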

On to `C[C@@H](Oc1cc(-n2cnc3ccc(NC(=O)NC(C)(C)C)cc32)sc1C(N)=O)c1ccccc1Cl` [GSK346294], for which the values for the Kd in the assay on PLK2 and in the assay on PLK3 were 0.077 µM and 0.15 µM, respectively.

Regarding `COc1ccc(COc2cc(-n3cnc4ccccc43)sc2C(N)=O)cc1` [GSK1024304], the equilibrium dissociation constant (Kd) in the assay with PLK2 worked out at 0.25 µM; in the assay with PLK3, 0.38 µM; with RIOK2, 0.076 µM.

For the compound `Fc1ccc(-c2ncn(CCCN3CCOCC3)c2-c2ccccn2)cc1` [SB-211742], in the assay with PRKCI, the equilibrium dissociation constant (Kd) was greater than 10 µM.

For the compound `Cc1cccc(-c2nc(Nc3ccc4ncsc4c3)c3ccccc3n2)n1` [GW867588], the Kd was found to be 0.016 µM with PRKD1 and 0.022 µM in the assay on PRKD2.

On to `Cc1nnc(-c2ccc3occ(-c4ccc(C(C)O)cc4)c3c2)o1` (stereo not shown), for which the dissociation constant (Kd) in the assay on RAF1 was greater than 10 µM.

`O=c1cc(N2CCOCC2)nc2n(Cc3cccc4ccccc34)ccn12` [GSK2333389] showed a Kd in the assay with RET greater than 10 µM.

Take `c1ccc(-c2cc(-c3c[nH]nc3-c3ccccn3)ccn2)cc1` [GW576604]: the equilibrium dissociation constant (Kd) in the assay with RIPK2 is 7.6 µM.

As to `CCCCCc1nc2c(N)ncnc2n1CCCCC` [SKF-97255], the Kd in the assay on ROCK1 was determined as 0.28 µM.

Regarding `CNc1ncnc2[nH]ncc12` [SKF-18355], the dissociation constant (Kd) in the assay on ROCK1 amounted to 0.38 µM; in the assay on ROCK2, 0.33 µM.

For the compound `CC(C)(C)n1cnc2c(N)ncnc21` [SKF-97359], the Kd (in assay [1]; with SgK110) was greater than 10 µM each time.

`CN1c2ccc(NCc3ccc(F)cc3)cc2-c2c(cnn2C)S1(=O)=O` yielded a dissociation constant (Kd) in assay [2] greater than 10 µM.

In the case of `CN1c2ccc(CNc3ccc(F)cc3)cc2-c2c(cnn2C)S1(=O)=O`, the dissociation constant Kd with SGK2 is greater than 10 µM.

For `CSc1ccc(-c2cc3ncnc(SCC(=O)O)c3s2)cc1`, in the assay with SRPK2, the Kd is greater than 10 µM.

In the assay on STK36, `COc1ccc(Nc2nccc(N3CCC(NC(=O)Nc4cc(C)ccc4C)C3)n2)cc1` (stereo not shown) [GSK1379741] returned a Kd of 1.6 µM.

Take `Cn1ccc2ncnc(Oc3ccc(NC(=O)Nc4ccncc4)c(Cl)c3)c21`: the Kd with STK39 was greater than 10 µM.

For `O=C(NCCNc1ccnc(Nc2ccc(F)cc2)n1)c1cc2ccccc2s1` [GSK1379874], the equilibrium dissociation constant (Kd) in the assay on TESK1 was greater than 10 µM.

As a reminder, the Kd is the concentration at which binding is half-saturated.
